Counter-ions that a name gives are not always drawn. ± gives the standard deviation of the averaged measurements.
Experiments:
[1] = test system: Klebsiella pneumoniae KPC-119; assay: percent growth inhibition of drug alone vs DMSO control; higher = more growth inhibition; settings: antibiotic (0.125x MIC): none (0.1% DMSO)
[2] = test system: Klebsiella pneumoniae KPC-119; assay: percent growth inhibition of drug + antibiotic vs DMSO control; higher = more growth inhibition
[3] = antibiotic (0.125x MIC): colistin, 7 µM
[4] = antibiotic (0.125x MIC): colistin, 20 µM
[5] = antibiotic (0.125x MIC): meropenem, 7 µM

Structure (SMILES) | percent growth inhibition of drug alone ([1]; 7 µM) | percent growth inhibition of drug alone ([1]; 20 µM) | percent growth inhibition [2, 3] | percent growth inhibition [2, 4] | percent growth inhibition [2, 5]
CN1CCN(c2c(F)cc3c(=O)c(C(=O)O)cn4c3c2SCC4)CC1 [Rufloxacin] | 14.6 ± 2.5% | 83.22 ± 0.72% | 96.6 ± 3.1% | 93.89 ± 0.36% | –
CCCCCCCCCCCCCCCC[N+](C)(C)CCN(Cc1ccc(OC)cc1)c1ncccn1 [Thonzonium bromide] | -1.94 ± 3.1% | 2.72 ± 1.4% | – | 98.2 ± 3.1% | –
Clc1ccc(CCC(Cn2ccnc2)Sc2c(Cl)cccc2Cl)cc1 (stereo not drawn) [Butoconazole nitrate] | -1.2 ± 2.2% | 2.34 ± 3.2% | – | 6.76 ± 0.1% | –
Cc1cc(C(C)(C)CC(C)(C)C)ccc1OCCOCC[N+](C)(C)Cc1ccccc1 [Methyl benzethonium chloride] | -1.94 ± 2.4% | -2.28 ± 0.9% | 22 ± 6.4% | – | –
CCOC(=O)OC(C)OC(=O)[C@@H]1N2C(=O)[C@@H](NC(=O)[C@H](N)c3ccccc3)[C@H]2SC1(C)C (stereo partly drawn) [Bacampicillin hydrochloride] | 0.511 ± 1.4% | -0.333 ± 0.47% | -4.19 ± 0.78% | – | –
CS(=O)(=O)c1ccc([C@@H](O)[C@@H](CF)NC(=O)C(Cl)Cl)cc1 [Florfenicol] | 32.2 ± 2% | 96.46 ± 0.59% | 97.49 ± 0.25% | 88.4 ± 7.8% | –
CN(C)CCCN1c2ccccc2Sc2ccc(Cl)cc21 [Chlorpromazine hydrochloride] | -3.83 ± 2.6% | -3.58 ± 1.3% | 41.9 ± 12% | 2.49 ± 2.4% | –
CN(C(=O)CN(CCO)CC(=O)N(C)C(C)(C)Cc1ccccc1)C(C)(C)Cc1ccccc1 [Oxethazaine] | -4 ± 0.52% | -5.74 ± 4.4% | 4.52 ± 0.46% | 95.6 ± 1.6% | –
CCN(CC)CCOC(=O)C1(C2CCCCC2)CCCCC1 [Dicyclomine hydrochloride] | 0.63 ± 2% | 2.04 ± 2.2% | – | -2.28 ± 7.1% | –
COc1cccc2c1C(=O)c1c(O)c3c(c(O)c1C2=O)C[C@@](O)(C(=O)CO)C[C@@H]3O[C@H]1C[C@H](N)[C@@H](O)[C@H](C)O1 [Epirubicin hydrochloride] | -1.63 ± 2.7% | -0.106 ± 4.7% | -0.818 ± 0.78% | – | –
C[C@H]1c2cccc(O)c2C(=O)C2=C(O)[C@]3(O)C(=O)C(C(N)=O)=C(O)[C@@H](N(C)C)[C@@H]3[C@@H](O)[C@@H]21 [Doxycycline hydrochloride] | 15.8 ± 3% | 35.7 ± 5.2% | 42.8 ± 2.2% | 91.4 ± 2.1% | –
CCN1CCCC1CNC(=O)c1cc(S(N)(=O)=O)ccc1OC (stereo not drawn) [Sulpiride] | -2.88 ± 3.1% | -3.73 ± 0.65% | – | -7.13 ± 1.4% | –
CC1COc2c(N3CCN(C)CC3)c(F)cc3c(=O)c(C(=O)O)cn1c23 (stereo not drawn) [Ofloxacin] | – | – | – | – | 96.7 ± 3.1%
CCCCC(CC)CNC(=N)NC(=N)NCCCCCCNC(=N)NC(=N)NCC(CC)CCCC (stereo not drawn) [Alexidine dihydrochloride] | – | – | – | – | 99.739 ± 0.078%

Source: the supplement of paper PMC6658780
